NALP3 yeast inh = NALP3 inhibition in yeast. Yeast reconstituted NLRP3/ASC/caspase-1, beta-gal luminescence, 24 h. inhibition, % at 10 µM. hit rate 0.39% among 330,000;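 active = inhibition of 50% or more; inactive = inhibition below 50%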;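 also: plate controls were induced DMSO wells for no effect and uninduced yeast grown without galactose for full effect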
SKKanGAS inh = SKKanGAS growth inhibition; inhibition, % at 7.5 µM; S. pyogenes SKKanGAS, kanamycin growth, BacTiter-Glo, 6 h; hit rate 1.3% among 300,000;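 active = mean replicate score, as percent of positive control median, at least 50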;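 also: strain carries kanamycin resistance gene driven by streptokinase promoter and grows in 40 µg/ml kanamycin; loss of luminescence reflects streptokinase promoter inhibition or plain growth inhibition; 0% = median of DMSO wells and 100% = positive control at its reference dose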
tim10-1 inh = growth inhibitors of tim10-1 mutant yeast | hit rate 2.2% among 330,000 | inhibition, % at 20 µM | S. cerevisiae tim10-1 ts strain growth, BacTiter-Glo, 24 h | AID 463190;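 active = inhibition of at least 40%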;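 also: mutant grown at 25 °C; 0% = DMSO wells with yeast and 100% = wells holding no yeast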
tim23-1 inh = inhibits growth of tim23-1 mutant yeast | S. cerevisiae tim23-1 growth, BacTiter-Glo luminescence, 24 h | inhibition, % at 20 µM | hit rate 1.3% among 330,000 | AID 463212;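 active = growth inhibition of the mutant yeast at or above 50%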;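 also: temperature-sensitive mutant grown at 25 °C; plate controls were DMSO-treated mutant yeast for no effect and medium wells lacking yeast for full effect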
TIM10 inh = inhibits growth of TIM10 yeast strain | inhibition, % at 10 µM | AID 463195 | hit rate 1.4% among 330,000 | S. cerevisiae TIM10 strain growth, BacTiter-Glo luminescence, 24 h;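 active = inhibition of 40% or more at the single tested concentration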;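 also: wild-type TIM10 isogenic control strain grown at permissive 25 °C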
NALP3 yeast conf = confirmation of NALP3 inhibitors in yeast; shares compounds with NALP3 yeast inh; yeast expressing human NALP3, luminescence; inhibition, % at 10 µM; hit rate 81% among 1,300; AID 435006; in the data active = inhibition above about 48%
Casp1 ASC ctr = counter-screen for NALP3 inhibitors: yeast caspase-1-ASC | yeast expressing Caspase-1-ASC, luminescence counter screen | hit rate 66% among 1,000 | shares compounds with NALP3 yeast inh | inhibition, % at 10 µM
NALP3 retest = yeast NALP3 inhibition, confirmed on retest; inhibition, % at 10 µM; yeast expressing human NALP3, luminescence read-out; shares compounds with NALP3 yeast inh; hit rate 53% among 1,000
tim10-1 confirm = tim10-1 yeast growth inhibition, confirmed; shares compounds with tim10-1 inh; S. cerevisiae tim10-1 ts strain growth, BacTiter-Glo, 24 h; inhibition, % at 20 µM; hit rate 56% among 7,400;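 active = inhibition of yeast growth at or above a set limit in either of two repeat tests at 20 µM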;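 also: tim10-1 mutant grown at permissive 25 °C to find synthetic lethal compounds; 0% = DMSO yeast wells and 100% = medium wells without yeast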
tim10 confirm = TIM10 yeast growth inhibition, confirmed. shares compounds with TIM10 inh. hit rate 63% among 4,600. inhibition, % at 10 µM. S. cerevisiae tim10 strain growth, BacTiter-Glo luminescence, 24 h;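 active = inhibition of yeast growth at or above a set limit in either of two replicates at 10 µM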;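 also: this counterscreen used the strain with wild-type TIM10; 0% = yeast with DMSO and 100% = medium wells lacking yeast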
* = called active by the depositor; . = not tested or not shown; ! = not active in a repeat. The list is not random: actives were taken first. Their share in the collection is about 4.6%. Rule as the data show it, unless noted: active = inhibition above about 50%; inactive = the rest.

SMILES	NALP3 yeast inh	SKKanGAS inh	tim10-1 inh	tim23-1 inh	TIM10 inh	NALP3 yeast conf	Casp1 ASC ctr	NALP3 retest	tim10 confirm	others
Cc1ccc(S(=O)(=O)N2CCOc3ccccc32)c(C)c1NS(C)(=O)=O	4	-1	3	9	2	.	.	.	.
CCN(CCNCC(O)COc1ccccc1C(C)C)c1cccc(C)c1 (configuration not stated)	22	15	9	31	26	.	.	.	.
CN(CCO)c1cc(Sc2nc3ccccc3s2)c2nonc2c1[N+](=O)[O-]	62*	67*	41*	14	53*	65*	.	.	26*	tim10-1 confirm=39*
CC1=NNC(=O)/C1=C\c1cn(-c2ccccc2)nc1-c1cccs1	54*	6	19	19	88*	74*	.	.	84*
CS(=O)(=O)c1cnc(-c2ccccc2)nc1Sc1ccc(F)cc1	6	-7	-43	-14	-9	.	.	.	.
CCC(NC(=O)C(C)NC)C(=O)N1CCCC1C(=O)NC1CCCc2ccccc21 (configuration not stated)	1	.	3	4	2	.	.	.	.
CC(C)(C)C(=O)/C(=C\c1ccc([N+](=O)[O-])cc1)n1cncn1	74*	-7	36	-57	61*	65*	.	.	-22
N#Cc1nc(COc2ccccc2)oc1N1CCCCCC1	52*	-1	18	18	75*	71*	50	37	4
O=C(O)CC(C(=O)O)c1ccc(OCCCCOc2ccc(C(CC(=O)O)C(=O)O)cc2)cc1 (configuration not stated)	2	3	12	12	2	.	.	.	.
COc1ccc(-c2c(-c3cc(OC)cc(OC)c3)n(C)c3ccc(-c4ccc(S(N)(=O)=O)cc4)cc23)cc1	23	.	-8	-2	7	.	.	.	.
COc1ccc(N2CCN(C(=O)Nc3cccc(C(F)(F)F)c3)CC2)cc1	-105	-4	55*	-8	49*	-12	.	.	21	tim10-1 confirm=41*
Fc1ccc(CSc2nnc(-c3cnccn3)n2Cc2ccco2)cc1	-123	-3	30	42	41*	-21	.	.	26
Fc1ccc(CNc2nc(-c3cccnc3)nc3ccccc23)cc1	9	2	28	33	-5	.	.	.	.
COc1ccc(CC(=O)N[C@@H]2c3ccccc3CC[C@H]2OCc2ccccc2)cc1	.	.	15	40	-12	.	.	.	.
CN(C(=O)COC(=O)c1ccccc1SCC(=O)N1CCCC1)C1(C#N)CCCCC1	10	.	-1	6	-7	.	.	.	.
COc1ccccc1NC(=O)CSCc1ccc([N+](=O)[O-])cc1	65*	-7	34	38	50*	60*	59*	51*	15
O=C(/C=C/c1c(F)cccc1Cl)c1ccc(O)cc1	91*	18	-151	-35	74*	87*	58*	47	62*
CC(C)(C)c1ccc(-c2conc2N)cc1	59*	-6	55*	46	43*	69*	66*	48	47*	tim10-1 confirm=41*
Cc1nc2ccccc2c(=O)n1/N=C/c1ccc(N(C)C)cc1	15	9	-6	10	1	.	.	.	.
O=C(CSc1nc2sccc2c(=O)[nH]1)N1CCN(c2ccccc2)CC1	-1	5	1	9	2	.	.	.	.
Cn1c(=O)c(C(=O)NNC(=O)c2ccc(Br)cc2)c(O)c2ccccc21	60*	92*	22	1	64*	78*	.	.	59*
O=C(Nc1nc2c(s1)CCCC2)c1cccs1	50*	.	44*	6	44*	55*	88*	72*	12	tim10-1 confirm=30*
CCOc1ccccc1NC(=O)C1(S(=O)(=O)c2ccc(Cl)cc2)CC1	18	3	9	21	20	.	.	.	.
COc1cc(CC(=O)OCC(=O)NC2CCCCCC2)cc(OC)c1OC	19	.	13	17	7	.	.	.	.
CCn1c(=O)n(CC)c2cc(N3CCCC3)c(NC(=O)c3ccccc3)cc21	8	-2	25	22	11	.	.	.	.
SMILES	NALP3 yeast inh	SKKanGAS inh	tim10-1 inh	tim23-1 inh	TIM10 inh	NALP3 yeast conf	Casp1 ASC ctr	NALP3 retest	tim10 confirm	others
CCOC(=O)c1cc(C(=O)c2cccs2)n2ccc(C(C)=O)cc12	54*	29	16	4	50*	51*	52*	47	36*
O=C(Nc1cccc(F)c1)c1ccc2c(c1)OCCO2	67*	-4	27	45	41*	70*	62*	60*	53*
CCC(OC(=O)c1cc2sccc2n1C)C(=O)NCc1ccco1 (configuration not stated)	10	-8	-63	-11	-180	.	.	.	.
Cc1sc2ncnc(N3CCCCC3)c2c1C	19	0	19	39	5	.	.	.	.
O=C(c1ccco1)N1CCC(c2nc3c(nnn3Cc3c(Cl)cccc3Cl)c(=O)[nH]2)CC1	3	-10	1	9	-18	.	.	.	.
CC(C(=O)NCC1CCCCC1)N1CCc2ccccc2C1 (configuration not stated)	4	1	12	17	1	.	.	.	.
CC(C)(C)C1CCc2onc(C(=O)Nc3cnn(Cc4ccc(F)cc4)c3)c2C1 (configuration not stated)	8	4	14	2	4	.	.	.	.
COc1c[nH]n(C2CCCCC2)c(=O)c1=O	57*	2	23	40	40*	77*	59*	67*	23
O=C(OCC(=O)c1c[nH]c2ccccc12)c1ccc([N+](=O)[O-])s1	84*	15	40*	17	73*	91*	86*	92*	84*	tim10-1 confirm=53*
O=C1/C(=C/c2ccccc2[N+](=O)[O-])COc2ccccc21	71*	15	25	-37	79*	62*	85*	74*	89*
CN1C/C(=C/c2ccsc2)C(=O)/C(=C/c2ccsc2)C1	63*	7	54*	32	49*	56*	79*	65*	33*	tim10-1 confirm=31*
Cc1cc(C)cc(C(=O)/C=C2\NC(=O)CS2)c1	66*	-1	20	43	50*	77*	80*	71*	34*
COc1cc(CNCCc2ccccc2)ccc1OCc1ccc(Cl)nc1	50*	2	2	7	55*	42	46	51*	-4
CCCCNC(=S)N/N=C/c1cccc(OCC)c1O	2	-11	-4	-1	-18	.	.	.	.
Cc1sc(NC(=O)c2cccs2)nc1-c1ccccc1	68*	5	15	33	47*	67*	55*	46	28
COc1ccc(-n2c(C)cc(/C=C3/SC(=S)N(C)C3=O)c2C)cc1	.	0	.	.	.	.	.	.	.
